PubChem BioAssay (EPA / NIEHS)
Activity calls are given as the source filed them. How the source made its calls: active means hit-call score of the fitted dose curve at least 0.9, where 1 is the maximum; inactive means score below 0.9.

assay: ATG_TA_CIS: Attagene CIS-FACTORIAL HepG2 Assay for human TA Basal Promoter (AID 2282964); conditions: HepG2 Attagene CIS-factorial TA basal promoter reporter; actives raise or lower the signal
How it was run: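 Fluorescence from labelled RT-PCR reporter fragments, separated by capillary electrophoresis, gives the signal. Cells: HepG2 transiently carrying multiple reporter units, 24 h chemical dosing. Gain or loss relative to DMSO.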

SMILES	outcome	AC50
CCC(C)(CCC(C)C)C(=O)O (centres undefined)	inactive	
CCCc1c(OCCCCc2nn[nH]n2)ccc(C(C)=O)c1O	inactive	
Clc1ccccn1	inactive	
c1cc(N(CC2CO2)CC2CO2)ccc1Cc1ccc(N(CC2CO2)CC2CO2)cc1 (centres undefined)		26.1 µM (active)
CCCCCCOC(=O)CCCCCCCC(=O)OCCCCCC	inactive	
CC1=NN(c2cc(Cl)c(S(=O)(=O)O)cc2Cl)C(=O)C1N=Nc1ccc(S(=O)(=O)O)cc1 (centres undefined)	inactive	
O=C(O)Cc1c[nH]c2ccccc12	inactive	
CCCCCCCCCCC1CO1 (centres undefined)		153 µM (active)
O=[N+]([O-])c1ccc2nc[nH]c2c1	inactive	
CCCCn1cc[n+](C)c1	inactive	
CC(C)CC(=O)O	inactive	
Cc1cc(O)cc(C)c1Cl	inactive	
CC(C)n1c(/C=C/[C@@H](O)C[C@@H](O)CC(=O)O)c(-c2ccc(F)cc2)c2ccccc21	inactive	
CC1=C(CC=O)C(C)(C)CCC1	inactive	
CC(O)(P(=O)(O)O)P(=O)(O)O	inactive	
Cc1cccnc1	inactive	

SMILES	outcome	AC50
C=C(C)C(=O)OCC1CCCO1 (centres undefined)	inactive	
C1=CCC=C1	inactive	
CC(C)CC(=O)CC(C)CC(C)C (centres undefined)	inactive	
CCCOCCC	inactive	
CN(C)CCC(c1ccc(Cl)cc1)c1ccccn1 (centres undefined)	inactive	
CN(C)CCCN1c2ccccc2CCc2ccc(Cl)cc21	inactive	
CC/C=C\CC1=C(C)CCC1=O	inactive	
C[C@H]1C[C@H]2[C@@H]3CCC4=CC(=O)C=C[C@]4(C)[C@@]3(F)[C@@H](O)C[C@]2(C)[C@@]1(O)C(=O)CO		100 µM (active)
COC(OC)C(C)c1ccccc1 (centres undefined)	inactive	
F[B-](F)(F)F	inactive	
COCCCN	inactive	
CC1=CCCC(C)(C)C12CCC(C)O2 (centres undefined)	inactive	
CC(=O)c1nccs1	inactive	
OCCN(CCO)c1cccc(Cl)c1	inactive	
O=C(O)c1nc(Cl)c(Cl)c(Cl)c1Cl	inactive	

assay: ATG_TCF_b_cat_CIS: Attagene CIS-FACTORIAL HepG2 Assay for human T-Cell-Factor with beta-catenin (TCF/b-cat) (AID 2282965); conditions: HepG2 TCF/beta-catenin cis-reporter transcription, actives raise or lower the signal
How it was run: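 In this cis-format system, transfected HepG2 cells report endogenous transcription factor activity. Readout after 24 h exposure is reporter transcript abundance from RT-PCR and capillary electrophoresis, analysed for gain or loss of signal versus DMSO.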

SMILES	outcome	AC50
CC1(C)S[C@@H]2[C@H](NC(=O)[C@H](N)c3ccccc3)C(=O)N2[C@H]1C(=O)O	inactive	
CCC(C)(CCC(C)C)C(=O)O (centres undefined)	inactive	
Cc1cc(C)c(S(=O)(=O)O)cc1N=Nc1cc(S(=O)(=O)O)c2ccccc2c1O	inactive	
CCCc1c(OCCCCc2nn[nH]n2)ccc(C(C)=O)c1O	inactive	
Clc1ccccn1	inactive	
c1cc(N(CC2CO2)CC2CO2)ccc1Cc1ccc(N(CC2CO2)CC2CO2)cc1 (centres undefined)		26.1 µM (active)
CCCCCCOC(=O)CCCCCCCC(=O)OCCCCCC	inactive	
CC1=NN(c2cc(Cl)c(S(=O)(=O)O)cc2Cl)C(=O)C1N=Nc1ccc(S(=O)(=O)O)cc1 (centres undefined)	inactive	
O=C(O)Cc1c[nH]c2ccccc12	inactive	
CCCCCCCCCCC1CO1 (centres undefined)	inactive	
NCc1ccccc1	inactive	
O=[N+]([O-])c1ccc2nc[nH]c2c1	inactive	
CCCCn1cc[n+](C)c1	inactive	
CC(C)CC(=O)O	inactive	
C[Si](C)(C)O[Si](C)(C)O[Si](C)(C)C	inactive	
Cc1cc(O)cc(C)c1Cl	inactive	
CC(C)n1c(/C=C/[C@@H](O)C[C@@H](O)CC(=O)O)c(-c2ccc(F)cc2)c2ccccc21	inactive	
CC1=C(CC=O)C(C)(C)CCC1	inactive	
CC(O)(P(=O)(O)O)P(=O)(O)O	inactive	
Cc1cccnc1	inactive	

SMILES	outcome	AC50
Cc1ccccc1S(N)(=O)=O	inactive	
C=C(C)C(=O)OCC1CCCO1 (centres undefined)	inactive	
OCCOCCOCCOCCOCCO	inactive	
C1=CCC=C1	inactive	
CC(C)CC(=O)CC(C)CC(C)C (centres undefined)	inactive	
CCCOCCC	inactive	
CN(C)CCC(c1ccc(Cl)cc1)c1ccccn1 (centres undefined)	inactive	
CN(C)CCCN1c2ccccc2CCc2ccc(Cl)cc21		7.29 µM (active)
CC/C=C\CC1=C(C)CCC1=O	inactive	
C[C@H]1C[C@H]2[C@@H]3CCC4=CC(=O)C=C[C@]4(C)[C@@]3(F)[C@@H](O)C[C@]2(C)[C@@]1(O)C(=O)CO		150 µM (active)
COC(OC)C(C)c1ccccc1 (centres undefined)	inactive	
F[B-](F)(F)F	inactive	
COCCCN	inactive	
CC1=CCCC(C)(C)C12CCC(C)O2 (centres undefined)	inactive	
CC(=O)c1nccs1	inactive	
COc1ccccc1OCC(O)CO (centres undefined)	inactive	
OCCN(CCO)c1cccc(Cl)c1	inactive	
O=C(O)c1nc(Cl)c(Cl)c(Cl)c1Cl	inactive	
CC=CC(=O)O	inactive	

assay: ATG_TAL_CIS: Attagene CIS-FACTORIAL HepG2 Assay for human TAL Basal Promoter (AID 2282966); conditions: HepG2 Attagene cis-factorial TAL promoter reporter; actives raise or lower the signal;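 further: background control endpoint measuring basal TAL promoter reporter mRNA not a specific factor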
How it was run: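 HepG2, transient MRTU transfection, 24 h compound exposure; RNA → oligo(dT) RT → PCR → 6-FAM primer extension → HpaI digest → CE fluorescence. Bidirectional curve fit vs DMSO. Background-control readout.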

SMILES	outcome
CC1(C)S[C@@H]2[C@H](NC(=O)[C@H](N)c3ccccc3)C(=O)N2[C@H]1C(=O)O	inactive
CCC(C)(CCC(C)C)C(=O)O (centres undefined)	inactive
Cc1cc(C)c(S(=O)(=O)O)cc1N=Nc1cc(S(=O)(=O)O)c2ccccc2c1O	inactive
CCCc1c(OCCCCc2nn[nH]n2)ccc(C(C)=O)c1O	inactive
Clc1ccccn1	inactive
c1cc(N(CC2CO2)CC2CO2)ccc1Cc1ccc(N(CC2CO2)CC2CO2)cc1 (centres undefined)	inactive
CCCCCCOC(=O)CCCCCCCC(=O)OCCCCCC	inactive
CC1=NN(c2cc(Cl)c(S(=O)(=O)O)cc2Cl)C(=O)C1N=Nc1ccc(S(=O)(=O)O)cc1 (centres undefined)	inactive
O=C(O)Cc1c[nH]c2ccccc12	inactive
CCCCCCCCCCC1CO1 (centres undefined)	inactive
NCc1ccccc1	inactive
O=[N+]([O-])c1ccc2nc[nH]c2c1	inactive
CCCCn1cc[n+](C)c1	inactive
CC(C)CC(=O)O	inactive
C[Si](C)(C)O[Si](C)(C)O[Si](C)(C)C	inactive
Cc1cc(O)cc(C)c1Cl	inactive
CC(C)n1c(/C=C/[C@@H](O)C[C@@H](O)CC(=O)O)c(-c2ccc(F)cc2)c2ccccc21	inactive
CC1=C(CC=O)C(C)(C)CCC1	inactive
CC(O)(P(=O)(O)O)P(=O)(O)O	inactive
Cc1cccnc1	inactive

SMILES	outcome
Cc1ccccc1S(N)(=O)=O	inactive
C=C(C)C(=O)OCC1CCCO1 (centres undefined)	inactive
OCCOCCOCCOCCOCCO	inactive
C1=CCC=C1	inactive
CC(C)CC(=O)CC(C)CC(C)C (centres undefined)	inactive
CCCOCCC	inactive
CN(C)CCC(c1ccc(Cl)cc1)c1ccccn1 (centres undefined)	inactive
CN(C)CCCN1c2ccccc2CCc2ccc(Cl)cc21	inactive
CC/C=C\CC1=C(C)CCC1=O	inactive
C[C@H]1C[C@H]2[C@@H]3CCC4=CC(=O)C=C[C@]4(C)[C@@]3(F)[C@@H](O)C[C@]2(C)[C@@]1(O)C(=O)CO	inactive
COC(OC)C(C)c1ccccc1 (centres undefined)	inactive
F[B-](F)(F)F	inactive
COCCCN	inactive
CC1=CCCC(C)(C)C12CCC(C)O2 (centres undefined)	inactive
CC(=O)c1nccs1	inactive
COc1ccccc1OCC(O)CO (centres undefined)	inactive
OCCN(CCO)c1cccc(Cl)c1	inactive
O=C(O)c1nc(Cl)c(Cl)c(Cl)c1Cl	inactive
CC=CC(=O)O	inactive
